High-throughput results as filed in PubChem BioAssay.
In the library only some 21% were active in any assay of this set; here they are far more common.
Shiga inhibitor = A qHTS for Small Molecule Inhibitors of Shiga Toxin; 9.2% of 290,000 active; Vero cells, Shiga toxin protein synthesis inhibition reporter; inhibition, % at 38.7 µM; in the data active means inhibition mostly above about 28%, no sharp cut-off; inactive means mostly below about 43%; further: 0% is about no effect
HCV inh = qHTS Assay for Inhibitors of Hepatitis C Virus (HCV); Huh7.5.1 HCVcc-Cre infection, luciferase reporter, 44 h; Potency, µM (highest dose often 41.8 µM), without a hit: at the top dose activity change, negative = inhibition, actives largely listed as inhibitors; 3.4% of 340,000 active; further: potency means the concentration at half of the fitted maximal effect; on the % scale 0 is the no-effect control and ±100 the full control effect
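A cell-based infection assay in which seeded cells (1,000 per well) receive test compound after 4 h, are inoculated with HCVcc-Cre at approximately 0.5 moi, and are incubated 44 h before luminescence detection.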
AMA1-RON2 inh = qHTS for Inhibitors of AMA1-RON; Towards Development of Antimalarial Drug Lead: Primary Screen; Plasmodium falciparum AMA1 (3D7) - RON2 peptide interaction; AlphaScreen AMA1-biotinylated RON2 peptide binding; Potency, µM (highest dose often 58.2 µM), for inactives: top-dose activity change, negative = inhibition, usual class: inhibitors; 0.2% of 360,000 active; AID 720542, 2013;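 further: potency means the concentration at half of the fitted maximal effect; 0% = vehicle wells and -100% = peptide control; nearly all actives have a fitted effect of over 45% in size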
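AMA1 (3D7) with his tag at 25 nM final met compounds first, then biotinylated RON2 peptide at 25 nM; detection used donor plus acceptor beads, 10 µg/mL apiece, read by AlphaScreen after 30 min at room temperature.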
Pf growth 96h = Primary qHTS for delayed death inhibitors of the malarial parasite plastid, 96 hour incubation. Potency, µM (highest dose often 28.7 µM), inactives show at the highest dose activity change, negative = inhibition, actives largely listed as inhibitors. AID 504834, 2011. P. falciparum luciferase reporter growth, 96 h. 6.9% of 320,000 active; further: potency means the concentration at half of the fitted maximal effect; on the % scale 0 is the no-effect control and ±100 the full control effect
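Infected RBCs, 2% Hct / 0.05% parasitemia final; luciferase-reporter P. falciparum; cpd 96 h, 37 C, 5% CO2; luciferase detection reagent; luminescence.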
CHX counter = Cycloheximide Counterscreen for Small Molecule Inhibitors of Shiga Toxin | max response, % | 12% of 300,000 active | cell reporter, cycloheximide protein synthesis inhibition counterscreen; in the data active means max response mostly above about 13%, no sharp cut-off; inactive means mostly below about 14%; further: read at 38.3 µM for the half of the compounds with a filed dose; 0% is about no effect
Pf growth 48h = Primary qHTS for delayed death inhibitors of the malarial parasite plastid, 48 hour incubation | P. falciparum luciferase growth in erythrocytes, 48 h | Potency, µM (titrated, usually from 28.7 µM), for inactives: at the top dose activity change, negative = inhibition, most hits filed as inhibitors | 5.9% of 310,000 active | AID 504832, 2011; further: potency means the concentration at half of the fitted maximal effect; on the % scale 0 is the no-effect control and ±100 the full control effect
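Compounds are pin-transferred into medium, infected erythrocytes (2% hematocrit, 0.1% parasitemia final) are added, and plates sit one parasite generation at 37 C in 5% CO2. Detection reagent is then added and luminescence measured.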
The depositor's hits bear a star; i = inactive; u = inconclusive; x = not tested or not shown; [ ] = remark or other dose. Unless noted, the call rests on the fitted dose curve; in most records, active means well fitted curve in the direction sought with a large enough effect; inconclusive means small, poorly fitted or top-dose-only effect, or another doubt; inactive means no such curve, though single readings can be large; an effect the other way counts as inactive or inconclusive.

SMILES	Shiga inhibitor	HCV inh	AMA1-RON2 inh	Pf growth 96h	CHX counter	Pf growth 48h
CN(C)c1ccc(C(=C2C=CC(=[N+](C)C)C=C2)c2c(O)c(S(=O)(=O)[O-])cc3cc(S(=O)(=O)O)ccc23)cc1	x	x	x	6.01µM*	x	u
COc1cccc(CN(C)CC(O)COc2cc(Cl)ccc2Cl)c1 (stereo not drawn)	-1.9	u	0.9%	u	0.9	10.4µM*
CCOC(=O)[C@@H]1[C@H]2COc3cc(OC)ccc3[C@@H]2N2C(=O)N(c3ccccc3)C(=O)[C@]12C	x	-2.1%	-7.2%	x	x	x
COC(C(=O)Nc1ccnn1C1CCN(Cc2ccc(C)s2)CC1)c1ccccc1 (stereo not drawn)	-2.5	5.0%	1.5%	64.2%	-1.4	19.8%
COC(=O)CCCNC(=O)c1ccc2oc(CCCc3ccccc3)nc2c1	20.6*	u	2.5%	u	24.0*	-11.2%
CCOc1cc(S(=O)(=O)N2CCC(Cc3ccccc3)CC2)c(OCC)cc1-n1cnnn1	-13.7	u	-0.8%	u	3.2	13.1µM*
CCCCNC(=O)C1(C)CCCCN1C(=O)c1c(Cl)cccc1Cl (stereo not drawn)	x	x	3.2%	x	x	x
CCN1C[C@@H]2[C@@H]3C(=O)N(C)C(=O)[C@@H]3[C@](CC)(C1=O)N2C(=O)c1ccc(C(C)(C)C)cc1	x	16.4%	0.2%	x	x	x
COCCCN1C(=O)C(CC(=O)NCc2ccco2)CC(C(=O)N(C(C)C)C(C)C)=C1C (stereo not drawn)	x	x	-0.5%	x	x	x
Cc1c(OCC(=O)NCCCN2CCCC2=O)ccc2c3c(c(=O)oc12)CCC3	2.6	-0.4%	-10.7%	u	8.5	-24.7%
CCCn1nnc(NC(=O)c2sc3ccccc3c2Cl)n1	99.7*	u	55.5%	x	41.2*	120.7%
CCC(CC(C)(C)O)C(=O)NNC(=S)Nc1ccccc1 (stereo not drawn)	19.2	13.6%	66.0%	u	7.6	33.1%
COc1cc2c(cc1NC(=O)CSc1nc3ccccc3[nH]1)oc1ccccc12	-7.0	8.91µM*	-1.5%	u	1.6	u
CCCCCC(C(=O)O)C(C)CC(=O)NC1CCCCC1 (stereo not drawn)	-10.4	3.6%	8.7%	13.1µM*	0.2	11.8%
COc1cc2c(cc1NC(=O)CSc1nc3cc(Cl)ccc3s1)oc1ccccc12	-7.0	-2.5%	-6.6%	13.5%	-4.7	30.4%
Cc1ccc(NC(=O)C(C)Sc2nc(=O)cc(N)n2-c2ccccc2)cc1 (stereo not drawn)	7.9	14.3%	0.0%	-8.1%	7.2	x
O=C(Nc1ccccn1)c1sc2cc([N+](=O)[O-])ccc2c1Cl	59.1*	9.7%	-5.2%	320.0%	20.9*	72.5%
O=C(NCCc1ccccc1)NC1CCCCC1	52.2*	-7.0%	7.0%	1.9%	38.7*	169.8%
COc1ccc(-c2ccc(C(=O)NCc3ccc(N(C)C)cc3)c3occc23)c(C)c1	x	x	8.91µM*	x	x	x
Cc1cc(C)n(CC(=O)NC2CCCc3c2cnn3-c2ccc(C)c(C)c2)n1 (stereo not drawn)	54.4*	u	-1.7%	u	38.1*	48.3%
CCCn1cnc2cc(NCc3ccccn3)ccc21	85.3*	-27.3%	37.9%	-11.1%	36.7*	x
O=C1CN(C(=O)COC(=O)C2=COCCO2)c2ccccc2N1	-23.8	15.3%	-11.5%	0.0%	-4.3	7.0%
COc1cccc(Oc2ccc(C(F)(F)F)cc2NC(=O)C2=COCCO2)c1	7.8	-27.3%	10.3%	7.38µM*	-2.6	u
COCc1ccc(C(=O)NC2CCCc3c2cnn3-c2ccc(C)c(C)c2)o1 (stereo not drawn)	92.5	u	-0.7%	u	25.8*	-10.1%
O=C(Nc1ccc(N2CCCC2)cc1)c1cc(Br)ccc1Cl	32.3	u	-14.0%	u	14.4	u
SMILES	Shiga inhibitor	HCV inh	AMA1-RON2 inh	Pf growth 96h	CHX counter	Pf growth 48h
N#CC(C#N)=C(C#N)c1ccc(Nc2ccccc2)cc1	x	19.2%	4.9%	11.7µM*	-1.1	13.4%
O=C(CN1C(=O)NC2(CCCc3ccccc32)C1=O)NCc1ccc(Cl)cc1Cl (stereo not drawn)	-7.0	x	3.4%	-8.0%	-2.6	-17.3%
CCN(CC)CCCOC(=O)C(OC)(c1ccccc1)c1ccccc1	-3.1	8.4%	-5.1%	-26.8%	-5.5	x
CCOC(=O)c1ccccc1NC(=O)CN1C(=O)NC(C)(CCc2ccccc2)C1=O (stereo not drawn)	x	u	-10.5%	u	x	u
CC1(C)C[C@@H]1C(=O)N/C(=C\CCCCSC[C@H](N)C(=O)O)C(=O)O	x	10.2%	-9.9%	-24.4%	x	-0.9%
O=C(NCCO)c1ccc(CSc2nc3ccccc3[nH]2)cc1	18.5	u	6.3%	94.5%	17.4*	54.8%
CN1C(=O)C(Cc2nc3ccccc3c(=O)n2-c2ccccc2)c2ccccc21 (stereo not drawn)	-10.0	14.7%	-12.4%	u	-4.2	u
C=CCNc1ncnc2c1ncn2[C@H]1CN(Cc2cc(OC)c(OC)c(OC)c2)C[C@@H](CO)O1	x	x	9.7%	x	x	x
CCCC(=O)N(Cc1cc(=O)[nH]c2ccccc12)c1ccccc1OC	-5.3	-9.9%	-3.2%	11.7µM*	1.1	7.38µM*
CS(=O)(=O)N1CCCCC1c1cc(C(=O)Nc2ccccc2Cl)no1 (stereo not drawn)	x	x	9.5%	x	x	x
CCOC(=O)C1=C(C)NC2=C(C(=O)CC(c3cccs3)C2)C1c1cccs1 (stereo not drawn)	1.9	u	25.2%	u	-3.0	4.15µM*
O=C(Nc1nn(Cc2ccc(Cl)cc2)cc1Br)c1ccc(COc2ccccc2Cl)o1	-23.9	u	-1.4%	x	-1.3	u
COc1cccc(Nc2nc(-c3cccnc3)cs2)c1	57.3*	u	-3.1%	-23.7%	52.9*	123.5%
CNC(=S)NNC(=O)c1ccc(C(C)(C)C)cc1	26.3	-3.2%	92.5%	33.2%	16.9*	u
Cc1csc(=O)n1CCC(=O)NCc1ccc(F)cc1	x	-13.9%	16.6%	x	x	x
CCCOC1OC(=O)c2c1ccc(OC)c2OC (stereo not drawn)	-6.5	29.1%	22.2%	5.22µM*	-1.3	17.8%
c1ccc(-c2nnc(CN3CCN(c4ccccc4)CC3)o2)cc1	-2.0	5.0%	-8.6%	-24.7%	15.8	-3.7%
CCn1c(-c2ccco2)nc2ccccc21	76.9*	4.9%	11.8%	-3.7%	26.4*	64.8%
Cc1cccc(C)c1N/C=C/c1onc(C)c1[N+](=O)[O-]	-6.9	24.0%	33.8%	1.9%	-0.5	-7.2%
OC(c1ccc(F)cc1)c1nc(-c2cccc(F)c2)cs1 (stereo not drawn)	x	x	3.1%	x	x	x
